The values below come from PubChem BioAssay.

The target in the assay is Carbonic anhydrase 2 (Homo sapiens) (UniProt P00918). Kind of assay: compounds binding carbonic anhydrase 2 – biochemical, small-molecule microarray, Alexa647-labelled CAII, profiling panel (AID 1122). The conditions noted are these: CAII-A647 binding fluorescence, higher = more signal.
Turning to `CO[C@@H]1COC(=O)[C@@H]2CCCN2C(=O)[C@@H](C)COC(=O)[C@H](COCc2ccccc2)NC(=O)CC=C[C@H]1C`, the composite z-score was determined as 0.12.

Turning to `C#CCCCON=C1C[C@@H](O)[C@@H](O)[C@@H]2[C@@H]3C(=O)N([C@@H](C)c4ccccc4)C(=O)[C@@H]3CC[C@H]12`, the composite z-score was -0.0339.

For `COCCCNC(=O)[C@@]1(C)c2ccccc2C(=O)N(Cc2ccc(OC(F)(F)F)cc2)[C@H]1c1ccc(CO)cc1`, the composite z-score stood at 0.174. Molecule `C=COC[C@H]1CN2[C@@H](CC[C@@H](C)[C@@H]2c2ccc(Br)cc2)C(=O)O1` gave a composite z-score of 0.459. `CC(CCN1CCCCc2nc(C)c(C)cc21)=NOC(C)CN1CCCc2nc(C)c(C)cc21` (stereo unspecified) gave a composite z-score of 0.533. `CC(C)=NOCc1ccc(-c2cc(-c3ccccc3)no2)cc1`: the composite z-score is -0.145. Next, `CCc1cc2c(nc1CC)CCN(CCC(C)=NOC[C@@H](O)[C@H]1O[C@@H]3OC(C)(C)O[C@@H]3[C@H]1O)C2`: 0.213; `COc1cccc([C@H]2Oc3ccc(OC)cc3C(=NO[C@H](C)c3cn([C@@H]4COC[C@H]4O)nn3)[C@@H]2O)c1`: 0.377; `O=C(NN=C1C[C@@H](O)[C@@H](O)[C@@H]2[C@@H]3C(=O)N(c4ccc(F)cc4F)C(=O)[C@@H]3CC[C@@H]12)OCc1ccccc1`: 0.129.

In the case of `CCOC(=O)[C@H](Cc1ccccc1)NC(=O)CCC1CC(OC(=O)NCc2ccc3c(c2)OCO3)CC2(CCCC(COC(=O)NCc3cccc(C(F)(F)F)c3)O2)O1` (stereo partly specified), the composite z-score was -0.106.

`C[C@@H](c1ccccc1)N1C(=O)[C@H]2[C@H]3[C@H](O)C=CC(=O)[C@@H]3CC[C@H]2C1=O` displayed a composite z-score of 0.572. Next, `Cc1cc2c(c(=O)o1)[C@H](O)[C@H]1O[C@H]1C2=O`: 0.0024. In the case of `COc1ccc(COC(=O)NN=C2C[C@@H](O)[C@@H](O)[C@@H]3[C@@H]4C(=O)N(c5ccc(F)cc5F)C(=O)[C@@H]4CC[C@@H]23)cc1`, the composite z-score was -0.416.

Turning to `CO[C@@H]1COC(=O)CCC[C@@H](C)[C@H](OC)COC(=O)CCC[C@H]1C`, the composite z-score is -0.277. On to `O=C1C[C@@H](O)[C@@H](O)[C@@H]2[C@@H]3C(=O)N(Cc4ccc5c(c4)OCO5)C(=O)[C@@H]3CC[C@@H]12`, for which the composite z-score is 0.229. For the molecule `CC=CC1=C(CO)[C@H](O)[C@H]2O[C@H]2[C@H]1O`, the composite z-score was -0.173.

In the case of `CC(C)[C@H](NC(=O)OC(C)(C)C)[C@@H](O)CC(=O)OC(C)(C)C`, the composite z-score was -0.602. Next, `CO[C@H]1COC(=O)[C@@H]2CCCN2C(=O)CC=C[C@@H](C)[C@H](OC)COC(=O)CC=C[C@@H]1C`: -0.235. Next, `COC(=O)[C@H](C)NC(=O)CCC1CC(OC(=O)NCCc2ccc(F)cc2)CC2(CCCC(COC(=O)NCCc3ccc(Cl)cc3)O2)O1` (stereo partly specified): 0.0606; `CC(C)=CCCC(C)=CCON=C1[C@H]2CCn3c(=O)n(C)c(=O)n3[C@H]2[C@H](O)[C@@H]2O[C@H]12`: 0.295.

`O=C(NN=C1C[C@@H](O)[C@@H](O)[C@@H]2[C@@H]3C(=O)N(c4cccc(Oc5ccccc5)c4)C(=O)[C@@H]3CC[C@@H]12)OCc1ccccc1`: the composite z-score is -0.249. Next, `CC(=O)OC[C@H]1O[C@H](C#CCCCc2ccccc2)C=C[C@@H]1OC(C)=O`: -0.155; `CC(CCN1CCc2nc(-c3ccccc3)c(-c3ccccc3)cc2C1)=NO[C@H](C)c1cn([C@@H]2COC[C@H]2O)nn1`: -0.089. For `O[C@@H](Cc1ccccc1)[C@H]1C2C=CCCC(c3ccccc3)=C2CN1Cc1cccc(Cl)c1` (stereo partly specified), the composite z-score is 0.371. In turn, `COc1ccc([Si](C)(C)[C@H]2[C@H](CCO)O[C@@]3(C(=O)N(Cc4cccc(NC(=O)[C@H](C)O)c4)c4ccccc43)[C@@H]2C)cc1` gave a composite z-score of 0.395.

Turning to `O=C1NC(=O)C2C1C=CC(C(O)Cc1ccccc1)N2Nc1ccccn1` (stereo unspecified), the composite z-score stood at 0.865. Consider `CC(CCC(=O)OC[C@H]1O[C@H](C#Cc2ccccc2)C=C[C@@H]1Oc1ccc(C)cc1)=NOC[C@@H](O)COCc1ccco1`, for which the composite z-score was -0.451. Under `CC1CC/C=C\[C@H]2OC34C=CCN(Cn5nnc6ccccc65)C(=O)[C@H]3N(CCO)C(=O)[C@@H]4C2C(=O)O1` (stereo partly specified) stands 0.942; under `CCOC(=O)CCN1C(=O)[C@H]2[C@H]3[C@H](O)[C@H](O)CC(=NNC(=O)OCc4ccc(OC)cc4)[C@@H]3CC[C@H]2C1=O`, 0.244; under `CCN1C(=O)[C@H]2[C@H]3[C@H](O)[C@H](O)CC(=NOC(C)CN4CCCCc5nc(C)c(C)cc54)[C@@H]3CC[C@H]2C1=O` (stereo partly specified), -0.144.

Consider `C#CCCCON=C1C[C@@H](O)[C@@H](O)[C@@H]2[C@@H]3C(=O)N(CCC(=O)OCC)C(=O)[C@@H]3CC[C@@H]12`, for which the composite z-score is -0.0544.
